The campaign covered roughly 2,300 compounds. About 330 (14%) showed activity. Only a sample is shown. A number with no mark means an inactive call.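 Rule for the calls: active = median modified Z-score above 1.96; inactive = 1.96 or below.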
system: HepG2 Srxn1-GFP reporter cells (+30 nM CDDO-Me); assay: Srxn1-GFP intensity median modified Z-score relative to plate median; higher = stronger NRF2 / oxidative stress reporter activation, active = hit call of the paper; settings: 10 µM; exposure time: 24h
In short: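 Compound at 10 μM was applied with an NRF2 activator at 30 nM to HepG2 Srxn1-GFP BAC reporter cells for 24 h, in DMSO at no more than 0.1%, using three replicate 96-well plates seeded at 20,000 cells per well. Fixed, Hoechst-stained cells were imaged confocally and cytoplasmic GFP was scored for each cell, with images under 100 cells left out. The figure reported is the replicate median of the per-plate modified Z-score of GFP intensity. Scaling relied on 1.4826 × median absolute deviation.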

Structure (SMILES)	Srxn1-GFP intensity median modified Z-score
c1ccc2c(CC3=NCCN3)cccc2c1 [euspeclibcmpd204]	-0.697
CCCOc1cc(N)ccc1C(=O)OCCN(CC)CC [euspeclibcmpd379]	0.431
CC1=C(/C=C/C(C)=C/C=C/C(C)=C/CO)C(C)(C)CCC1 [euspeclibcmpd419]	-0.0835
Nc1ccc(S(=O)(=O)N=c2cnc3ccccc3[nH]2)cc1 [euspeclibcmpd2157]	0.000648
Cc1cc(=NC(=O)C2C(=O)c3ccccc3S(=O)(=O)N2C)[nH]o1 (stereo not given) [euspeclibcmpd552]	-0.344
O=C(Nc1ccccc1)OCC(CN1CCCCC1)OC(=O)Nc1ccccc1 (stereo not given) [euspeclibcmpd499]	-0.575
CCC(N)C12CC3CC(CC(C3)C1)C2 (stereo not given)	0.333
CON(C)C(=O)c1ccccc1Nc1cccc(C(F)(F)F)c1	1.46
C=CC[C@]1(O)CCC2C3=C(C=C[C@@]21C)C1=C(CC3)CC(=O)CC1 (stereo not given in full) [euspeclibcmpd848]	0.704
N=c1ncn([C@@H]2O[C@H](CO)[C@@H](O)[C@H]2O)c(=O)[nH]1 [euspeclibcmpd436]	15.1 (active)
Cc1[nH]c(C)c(Cl)c(=O)c1Cl [euspeclibcmpd744]	6.67 (active)
Nc1ccc(S(=O)(=O)N=c2cccc[nH]2)cc1 [euspeclibcmpd279]	-0.029
COc1c(-c2coc3cc4c(cc3c2=O)CC(OC(C)=O)C(C)(C)O4)ccc2c1C=CC(C)(C)O2 (stereo not given) [euspeclibcmpd1654]	13.6 (active)
O=C(CC(=O)c1ccccc1)c1ccccc1 [euspeclibcmpd1779]	2.2 (active)
CCCNCCCCCC[N+](C)(C)C [euspeclibcmpd616]	1.43
CCO[C@@]1(C)C[C@H]1NC(=O)N[C@@H]1C[C@@H]1C(F)F	0.985
CC(=O)N[C@@H]1[C@@H](OC(C)C(=O)O)[C@H](O)[C@@H](CO)O[C@H]1O (stereo not given in full) [euspeclibcmpd2433]	-0.153
C=C(CC)C(=O)c1ccc(OCC(=O)O)c(Cl)c1Cl [euspeclibcmpd119]	14 (active)
O=C(CCCl)NCCc1ccccc1 [euspeclibcmpd2364]	0.0303
O=C(O)C1CSCN1C(O)c1ccc(O)[nH]1 (stereo not given) [euspeclibcmpd1087]	-0.1
CCC(CCC(C)[C@H]1CCC2C3CC=C4C[C@@H](OC(C)=O)CC[C@]4(C)C3CC[C@@]21C)C(C)C (stereo not given in full) [euspeclibcmpd1595]	-0.573
CON=C1C[C@]2(C[C@@H]3C[C@@H](C/C=C(\C)C[C@@H](C)/C=C/C=C4\CO[C@@H]5[C@H](O)C(C)=CC(C(=O)O3)[C@]45O)O2)O[C@H](/C(C)=C/C(C)C)C1C (stereo not given in full) [euspeclibcmpd768]	-0.575
CC(=O)OCC[N+](C)(C)C [euspeclibcmpd13]	-0.276
CCCCCCc1ccc(O)cc1O [euspeclibcmpd2121]	3.73 (active)
Cc1cc(C(=O)NCCCn2cncn2)no1	1.31

Structure (SMILES)	Srxn1-GFP intensity median modified Z-score
NC[C@H]1O[C@H](O[C@H]2C(O[C@@H]3O[C@H](CO)[C@@H](O)[C@H]3O)[C@@H](O)[C@H](N)C[C@@H]2N)[C@H](N)[C@@H](O)[C@@H]1O (stereo not given in full) [euspeclibcmpd1069]	-0.384
Cc1[nH]oc(=NS(=O)(=O)c2ccc(N)cc2)c1C [euspeclibcmpd283]	-0.063
CCCCC(=O)O[C@H]1CCC2C3CCc4cc(O)ccc4C3CC[C@@]21C (stereo not given in full) [euspeclibcmpd117]	-0.716
C=C[C@H]1C[N@]2CC[C@H]1C[C@@H]2[C@@H](O)c1ccnc2ccc(OC)cc12 [euspeclibcmpd2428]	1.98 (active)
CC1C(=O)O[C@H]2CC34[C@H]5CC(C(C)(C)C)C36C(=O)C(O)O[C@H]6OC4(C(=O)O5)[C@@]12O (stereo partly drawn) [euspeclibcmpd2300]	-0.422
Oc1ccc(Cl)c2cccnc12 [euspeclibcmpd72]	-1.02
COC1CC(OC2C(C)C(=O)OC(C)C(C)C(O)C(C)C(=O)C3(CO3)CC(C)C(OC3OC(C)CC(N(C)C)C3O)C2C)OC(C)C1O (stereo not drawn) [euspeclibcmpd1849]	-0.547
CC(=O)c1c(O)c(C)c(O)c2c1OC1=CC(=O)C(C(C)=O)C(=O)C12C (stereo not given) [euspeclibcmpd1449]	12.3 (active)
CC(=O)OC1CCC23CC1(C)CCC2C(C)(C)CC3OC(C)=O (stereo not given) [euspeclibcmpd1983]	0.679
CC(=O)OC=C1CSC2C(NC(=O)CSc3ccncc3)C(=O)N2C1C(=O)O (stereo not drawn) [euspeclibcmpd2110]	0.0966
COc1c(O)cc2oc3cc(O)c(CC=C(C)C)c(O)c3c(=O)c2c1C=CC(C)C [euspeclibcmpd1547]	34.4 (active)
O=c1c(O)c(-c2ccccc2)oc2ccccc12 [euspeclibcmpd1679]	1.3
N=c1nc(-c2cc(Cl)ccc2Cl)[nH]c(=N)[nH]1 [euspeclibcmpd1188]	0.145
CC(=O)N[C@H]1[C@H]([C@H](O)[C@H](O)CO)O[C@](O)(C(=O)O)C[C@@H]1O [euspeclibcmpd2223]	-0.0326
CC(=O)C(O)Nc1c(I)c(C(=O)NC(CO)CO)c(I)c(C(=O)NC(CO)CO)c1I (stereo not given) [euspeclibcmpd459]	-0.445
CCCc1nn(C)c2c(=O)nc(-c3cc(S(=O)(=O)N4CCN(C)CC4)ccc3OCC)[nH]c12 [euspeclibcmpd1008]	-0.649
COc1ccc(O)cc1 [euspeclibcmpd4]	-0.253
N=c1[nH]cnc2c1ncn2[C@@H]1O[C@H](COP(=O)(O)OP(=O)(O)OC[C@H]2O[C@@H]([n+]3cccc(C(N)=O)c3)[C@H](O)[C@@H]2O)[C@@H](O)[C@H]1O [euspeclibcmpd202]	-0.305
N=C(N)N=C(N)N1CCOCC1 [euspeclibcmpd1191]	-0.583
OC[C@@H](O)[C@@H](O[C@@H]1O[C@H](CO)[C@H](O)[C@H](O)[C@H]1O)[C@H](O)[C@@H](O)CO [euspeclibcmpd2389]	-0.142
O=C(Oc1ccccc1C(=O)O)c1ccccc1O [euspeclibcmpd2]	-0.023
Cc1c[nH]c(=NC(=O)C2C(=O)c3ccccc3S(=O)(=O)N2C)s1 (stereo not given) [euspeclibcmpd2190]	-0.367
CC(C)=CCCC1(C)C=Cc2c(O)c3c(c(CC=C(C)C)c2O1)OC12C(CC4CC1C(C)(C)OC2(C=CC(C)C(=O)O)C4O)C3=O (stereo not given) [euspeclibcmpd1941]	50.9 (active)
COc1ccc2cc1Oc1ccc(cc1)C[C@H]1c3cc(c(OC)cc3CCN1C)Oc1c(OC)c(OC)cc3c1[C@H](C2)N(C)CC3 [euspeclibcmpd1476]	21.7 (active)
CC1CN(C)CCN1C(=O)c1ccc(CCNS(C)(=O)=O)s1 (stereo not given)	1.16

From the supplement of paper PMC10498489
